Laboratory results from PubChem BioAssay (NCI).
Compounds without any hit were thinned out: in the full panel of roughly 83,000, 20% have a hit.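 For each line, cells grew in 96-well plates with the test compound present at a single concentration for 48 hours.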 Unmarked numbers belong to inactive results. The source made the active and inactive calls. How the source made its calls: active means growth percent below 10; inactive means the rest.

Key:
Test in all cases: NCI-60 one-dose screen, 48 h (100 = growth as untreated, 0 = no growth, -100 = all killed)
[1] = tested on: NCI-H23 lung; details: 10 µM unless noted
[2] = tested on: NCI-H226 lung; details: 10 µM unless noted
[3] = tested on: NCI-H322M lung; details: 10 µM unless noted
[4] = tested on: HOP-62 NSCLC; details: 10 µM unless noted
[5] = tested on: NCI-H460 lung; details: 10 µM unless noted
[6] = tested on: HOP-92 NSCLC; details: 10 µM unless noted
[7] = tested on: NCI-H522 lung; details: 10 µM
[8] = tested on: 786-0 renal; details: 10 µM unless noted
[9] = tested on: COLO 205 colon; details: 10 µM unless noted
[10] = tested on: DU-145 prostate; details: 10 µM unless noted
[11] = tested on: K-562 leukemia; details: 10 µM unless noted
[12] = tested on: MALME-3M melanoma; details: 10 µM unless noted
[13] = tested on: MDA-MB-231 breast; details: 10 µM unless noted
[14] = tested on: RXF 393 renal; details: 10 µM unless noted
[15] = tested on: SF-268 CNS; details: 10 µM unless noted
[16] = tested on: SF-295 CNS; details: 10 µM unless noted
[17] = tested on: SF-539 CNS; details: 10 µM unless noted
[18] = tested on: UACC-257 melanoma; details: 10 µM unless noted
[19] = tested on: M14 melanoma; details: 10 µM unless noted

Row | SMILES | growth [1] | growth [2] | growth [3] | growth [4] | growth [5] | growth [6] | growth [7] | growth [8] | growth [9] | growth [10] | growth [11] | growth [12] | growth [13] | growth [14] | growth [15] | growth [16] | growth [17] | growth [18] | growth [19]
1 | Cn1cnc([N+](=O)[O-])c1Sc1nc(N)nc2nc[nH]c12 | 52.9% | 74.1% | 77.3% | 22.8% | 20.6% | -3.12% (active) | 41.3% | 14.6% | 96.9% | 25.7% | 4.56% (active) | 68.8% | 29.6% | 44.8% | 29% | -2.69% (active) | 16.4% | 45.3% | 14.4%
2 | NC(=O)NS(=O)(=O)c1ccc(N2N=C(C(F)(F)F)CC2c2cc(C(F)(F)F)cc(C(F)(F)F)c2)cc1 (configuration not stated) | 91.3% | 101% | 88.4% | 103% | 81.3% | 49.8% | 38.4% | 95.2% | 99.8% | 85.1% | 57.7% | 87.4% | 91.6% | 11.8% | 67.8% | 68.6% | 89.5% | 31.5% | 79.7%
3 | O=C(NC1CCS(=O)(=O)C1)c1ccc(C(=O)c2ccccc2)cc1 (configuration not stated) | 98.9% | 94.5% | 128% | 101% | 104% | 101% | 90.9% | 101% | 102% | 128% | 108% | 108% | 124% | – | 118% | 99.6% | 103% | 82.7% | 98.6%
4 | CC1C(=O)NC2=Nc3ccccc3C(=O)NN21 (configuration not stated) | 97.2% | 92.9% | 97.2% | 87.8% | 104% | 94.9% | 97.5% | 97.9% | 104% | 119% | 101% | 104% | 90.4% | 116% | 113% | 105% | 103% | 114% | 102%
5 | C[C@H]1C(=O)N2c3ccccc3[C@@]3(O)C[C@@H](n4cnc5ccccc5c4=O)C(=O)N1[C@@H]23 | 106% | 98.1% | 109% | 97.4% | 107% | 102% | 92.5% | 102% | 110% | 123% | 99.2% | 107% | 110% | – | 112% | 130% | 101% | 66.8% | –
6 | Cc1cn(C(C=O)OC(C=O)CO)c(=O)[nH]c1=O (configuration not stated) | 107% | 105% | 106% | 102% | 105% | 104% | 98% | 107% | 109% | 108% | 104% | 98.8% | 108% | – | 113% | 102% | 104% | 88% | 108%
7 | O=C(Nc1ccc(Cl)cc1)Nc1ccccc1CNc1nc(Nc2ccc(OCCN3CCCC3)cc2)ncc1Cl | 33.5% | 97% | 101% | 82.2% | -77.7% (active) | 72.9% | -17% (active) | -86.6% (active) | 37.8% | -42.9% (active) | -4.05% (active) | -81% (active) | -51% (active) | -64.6% (active) | 41.7% | 89.2% | 77.6% | – | -76.3% (active)
8 | C[C@H]1O[C@@H](O[C@H]2[C@@H](O)C[C@H](O[C@H]3[C@@H](O)C[C@H](O[C@H]4CC[C@]5(C)C6CC[C@]7(C)[C@@H](C8=CC(=O)OC8)CC[C@]7(O)C6CC[C@@H]5C4)O[C@@H]3C)O[C@@H]2C)C[C@H](O)[C@@H]1O (some centres not stated) | -47.5% (active) | -100% (active) | -84.9% (active) | -100% (active) | -97.3% (active) | -29.3% (active) | -65% (active) | -93.4% (active) | -92.6% (active) | -100% (active) | -45% (active) | -63.9% (active) | -48.6% (active) | -27.1% (active) | -100% (active) | -98.2% (active) | -94.6% (active) | -100% (active) | -81.1% (active)
